# Laboratory results published in PubChem BioAssay.
# A number with no mark means an inactive call. Unless noted, no stated cut-off is given here; in the data, active means inhibition above about 30%; inactive means the rest.
# Legend:
# [1] = biological target: Nuclear receptor coactivator 3 (Homo sapiens) (UniProt Q9Y6Q9); assay: NCOA3 GAL4-fusion reporter inhibition – cell-based, luminescence, quadruplicate, confirmation (AID 588792;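 active means mean inhibition over 43.08%, the solvent-only control mean plus 3 SD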;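 further: 0% = DMSO treated cells and 100% = gossypol at 36 µM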); conditions: HEK293 GAL4-SRC3 luciferase reporter, at 3.6 µM, hits give high values
# Chain of Nuclear receptor coactivator 3 (Homo sapiens) (Q9Y6Q9 whole entry, looked up, the tested form may be a part): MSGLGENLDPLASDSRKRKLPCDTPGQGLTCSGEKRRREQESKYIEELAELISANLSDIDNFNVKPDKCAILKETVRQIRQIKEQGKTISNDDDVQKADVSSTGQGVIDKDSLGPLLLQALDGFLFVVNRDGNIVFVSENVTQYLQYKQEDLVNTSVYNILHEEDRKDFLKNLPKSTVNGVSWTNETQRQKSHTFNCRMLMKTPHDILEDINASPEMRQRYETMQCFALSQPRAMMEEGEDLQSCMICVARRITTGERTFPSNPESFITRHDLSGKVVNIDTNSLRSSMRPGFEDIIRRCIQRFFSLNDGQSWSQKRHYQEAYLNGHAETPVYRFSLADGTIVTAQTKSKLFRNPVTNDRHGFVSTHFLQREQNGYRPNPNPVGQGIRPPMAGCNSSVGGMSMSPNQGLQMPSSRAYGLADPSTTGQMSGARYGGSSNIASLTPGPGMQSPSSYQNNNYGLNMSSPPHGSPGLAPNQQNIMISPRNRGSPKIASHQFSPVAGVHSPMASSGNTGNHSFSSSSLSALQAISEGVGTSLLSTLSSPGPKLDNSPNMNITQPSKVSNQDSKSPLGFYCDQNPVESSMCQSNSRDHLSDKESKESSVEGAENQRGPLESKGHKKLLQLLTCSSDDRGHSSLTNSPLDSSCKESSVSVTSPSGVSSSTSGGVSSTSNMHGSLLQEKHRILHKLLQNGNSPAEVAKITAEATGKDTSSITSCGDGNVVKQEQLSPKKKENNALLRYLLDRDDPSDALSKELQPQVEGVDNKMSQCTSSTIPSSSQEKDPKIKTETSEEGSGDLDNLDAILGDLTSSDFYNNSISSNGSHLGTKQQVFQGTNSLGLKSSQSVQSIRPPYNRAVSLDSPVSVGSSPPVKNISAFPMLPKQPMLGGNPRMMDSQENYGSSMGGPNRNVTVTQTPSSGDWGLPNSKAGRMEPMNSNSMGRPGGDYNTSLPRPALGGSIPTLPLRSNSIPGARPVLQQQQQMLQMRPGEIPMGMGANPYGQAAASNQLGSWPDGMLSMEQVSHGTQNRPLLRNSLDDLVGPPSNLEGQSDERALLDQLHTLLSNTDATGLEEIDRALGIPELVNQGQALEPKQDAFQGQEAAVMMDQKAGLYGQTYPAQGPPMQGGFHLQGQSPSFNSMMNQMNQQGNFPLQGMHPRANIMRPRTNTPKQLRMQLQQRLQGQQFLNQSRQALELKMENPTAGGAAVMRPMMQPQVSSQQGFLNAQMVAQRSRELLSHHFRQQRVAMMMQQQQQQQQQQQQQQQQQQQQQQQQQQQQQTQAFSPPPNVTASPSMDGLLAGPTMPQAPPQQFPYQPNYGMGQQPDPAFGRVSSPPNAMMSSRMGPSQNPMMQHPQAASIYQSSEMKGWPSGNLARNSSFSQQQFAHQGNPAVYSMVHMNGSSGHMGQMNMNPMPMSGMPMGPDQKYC
# [2] = test system: transactivating tegument protein VP16 (Human herpesvirus 1), Gal4-VP16 luciferase reporter; assay: repression of VP16-driven luciferase reporter – cell-based, luminescence, high throughput, counter-screen for SRC3 inhibitor project (AID 588794); conditions: mammalian cells, at 3.6 µM, hits give high values
Structure (SMILES),inhibition [1] [%],inhibition [2] [%]
CCOC(=O)c1c(Nc2ccccc2OCCOC)n[nH]c1C,-0.73,-0.92
Fc1ccc(-c2noc(C3CCN(Cc4cccnc4)CC3)n2)cc1,-4.45,6.14
OCCNCCOc1ccc(Cl)c(Cl)c1,5.72,2.08
COc1ccc(CNC(=O)COC(=O)c2cc(-c3ccc(Cl)s3)nc3ccccc23)cc1,-14.9,-13.6
